Experiment [1] in a line: yeast TOR pathway RPL19A-GFP modulators, primary screen, cell-based, S. cerevisiae, multiplex flow cytometry (AID 1862; in the data active = percent of DMSO control GFP below about 86%;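 also: lower values mimic rapamycin by blocking the RPL19A rise seen in DMSO cells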). To be noted: S. cerevisiae RPL19A-GFP strain, flow cytometry fluorescence, 3 h; at 10 µM; stronger effect = lower value.
A short description of experiment [2]: modulators of MEP2-GFP levels in yeast, primary screen, S. cerevisiae, multiplex flow cytometry (AID 1867;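 active = GFP response, as percent of the DMSO control, above the screen-wide mean plus 3 SD, about 139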;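 also: median GFP channel fluorescence of barcode-gated MEP2-GFP cells measured by flow cytometry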). To be noted: S. cerevisiae MEP2-GFP strain, 3 h, at 10 µM, stronger effect = higher value, 100% means same as DMSO wells.
Experiment [3] is described as follows: modulators of CIT2-GFP expression in yeast, primary screen, S. cerevisiae, GFP fusion, multiplex flow cytometry (AID 1870;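 active = percent response above a set limit, the screen-wide mean plus 3 SD, cut at about 130% in these data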;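 also: barcoded CIT2-GFP strain pooled with four other GFP strains with rapamycin as positive control; median GFP fluorescence per well over plate mean of DMSO wells so 100% = DMSO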). To be noted: 3 h, at 10 µM, stronger effect = higher value. (In general: A flow cytometer gives signals particle by particle.)
Experiment [4] is described as follows: modulators of LAP4-GFP expression in yeast, primary screen, S. cerevisiae, multiplex flow cytometry (AID 1873;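 active = GFP signal, as percent of the solvent control, above the screen mean plus 3 SD, about 149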). The conditions noted are these: 3 h, at 10 µM, stronger effect = higher value.
The nature of experiment [5]: modulators of AGP1-GFP expression in yeast TOR pathway, primary screen, cell-based, multiplex flow cytometry, S. cerevisiae (AID 1887;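 active = GFP signal above the screen-wide mean plus 3 SD, that is over about 124.5% of the solvent control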;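 also: AGP1-GFP fusion strain of S. cerevisiae within a five-strain barcoded multiplex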). The conditions noted are these: 3 h, at 10 µM, stronger effect = higher value.
Experiment [6] is described as follows: inhibitors of CD8+ T cell-vesicle binding, pilot screen, LFA-1/ICAM-1 modulator project, MLPCN validation set, flow cytometry (AID 2523;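 active = response below a set limit, under 55% cells CD8-positive and vesicle-bound, and CD8 cells' 90th-percentile brightness under 279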;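 as to vesicle binding response: mean PE anti-B7-1 fluorescence of CD8+ cells relative to row control; 100% = QL9-loaded vesicles with DMSO vehicle in the same plate row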). The conditions noted are these: 2C mouse CD8+ T cells, at 7 µM, stronger effect = lower value; double positive events: measured here: CD8+/vesicle+ event percentage.
The target in experiment [7] is Integrin beta-1 (Homo sapiens) + Integrin alpha-4 (Homo sapiens) (UniProt P13612+P05556). The experiment is described as follows: inhibition of HUTS-21 binding to VLA-4, pilot screen, VLA-4 allosteric modulator project, U937 cells, HUTS-21 mAb, flow cytometry, validation set (AID 2674;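 active = inhibition above 50%, about 3 SD of the validation set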;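 also: antibody binding induced by the VLA-4 ligand LDV present at three times its Kd; 0% = LDV ligand with antibody and no compound and 100% = antibody without LDV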). To be noted: HUTS-21 LIBS mAb binding, at 6.7 µM, stronger effect = higher value, binding induced by LDV ligand.

Experiment [8] in a line: superoxide lowering in aged yeast cells, pilot screen, validation compound set (AID 2706;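 active = superoxide response below 65% of plate, a cut near 3 SD across the whole screen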;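 also: yeast exposed to compound for one week at 30 degrees C before staining; 100% = mean of all compound wells on the same plate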). To be noted: S. cerevisiae aging, superoxide DHE fluorescence; at 10 µM, stronger effect = lower value.
For experiment [9], the target named is Beta-adrenergic receptor kinase 1 (Homo sapiens) (UniProt P25098). The experiment is described as follows: GRK2 binders displacing RNA aptamer, biochemical, validation, human GRK2, bead flow cytometry (AID 488806). The conditions noted are these: bead-bound GRK2, FAM-aptamer displacement, at 10 µM, stronger effect = higher value.
In experiment [10] the target is AP-2 complex subunit beta (Homo sapiens) (UniProt P63010). The experiment is described as follows: inhibitors of arrestin peptide binding to AP2, pilot screen, biochemical, validation set, GST-AP2 beads, flow cytometry (AID 504541;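 active = inhibition above 54%, about 3 SD of non-fluorescent compounds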;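 also: AP2 carries R879A mutation and is captured from E. coli lysate; bead-bound FITC arrestin peptide fluorescence measuring arrestin peptide binding to AP2; 0% = DMSO wells and 100% = excess unlabeled arrestin peptide control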). The conditions noted are these: FITC arrestin peptide, at 10 µM, stronger effect = higher value, AP2 beta2 appendage fragment, R879A mutant.
Experiment [11] in a line: yeast V-ATPase proton transport modulators, S. cerevisiae, pHLuorin, HTS validation (AID 504600; in the data active = response above about 15%;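 also: plate controls were DMSO for no effect and reference compound for full effect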). The conditions noted are these: S. cerevisiae pHLuorin cytosolic pH, at 10 µM, stronger effect = higher value.
The subject of experiment [12] is anti-desmoglein-3 scFv antibody binding to human DSG3. Kind of experiment: inhibitors of anti-DSG3 scFv binding to DSG3, pilot screen, biochemical, validation compound set, bead-based, flow cytometry (AID 588368;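 active = binding below the plate cutoff, the plate median minus 3 SD, with a reading above zero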;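 also: signal is the median channel fluorescence of bead-bound GFP antibody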). The conditions noted are these: Protein G beads, DSG3-Fc, scFv-GFP binding, at 10 µM, stronger effect = lower value.
A short description of experiment [13]: inhibitors of fungal efflux pumps CDR1, CDR2, MDR1, pilot screen, validation compound set, multiplex, phenotypic (AID 588506;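 active = efflux inhibition above 0.42, the validation set average plus 4 SD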;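 also: Nile Red retained in cells so higher fluorescence means more efflux inhibition; 0 = negative control wells and 1 = enniatin B 25 µM full block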). The conditions noted are these: S. cerevisiae pump-expressing triplex, Nile Red efflux flow cytometry; at 10 µM; stronger effect = higher value; the pumps come from Candida albicans.
Experiment [14] deals with ATP-binding cassette sub-family B member 6 (Homo sapiens) (UniProt Q9NP58). Kind of experiment: ABCB6 transporter inhibitors, pilot screen, K562-ABCB6 cells, flow cytometry, validation set (AID 588550;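 active = inhibition above the screen-wide mean plus 3 SD, about 51%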;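 also: 0% = DMSO wells and 100% = benzethonium chloride 70 µM positive control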). To be noted: K562-ABCB6 porphyrin accumulation, 1 h, at 10 µM, stronger effect = higher value.
Experiment [15] in a line: promoters of myeloid differentiation in arrested cells, primary screen, cell-based, GFP/MAC1 double positive, flow cytometry, validation set (AID 588685;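 active = differentiation response of at least 50%, scaled between solvent and reference control, from cells with both markers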;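 also: compound exposure lasts four days before antibody staining and flow analysis; 0% = DMSO wells and 100% = 5 µM fulvestrant positive control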). The conditions noted are these: ER-HoxA9 marrow cells, stronger effect = higher value, normalized: vehicle 0, fulvestrant 100.

Structures are written as SMILES. Records with an inconclusive call do not appear. The source made the active and inactive calls.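 The calls were made as follows, unless noted: active = aptamer binding inhibition above 30%, about 3 SD of noise from non-fluorescent compounds; inactive = inhibition at or below 30%.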

In general, inhibition refers to the drop in the measured response relative to a control, in per cent.

ATP-binding cassette sub-family B member 6 (Homo sapiens), sequence (Q9NP58 whole entry, looked up): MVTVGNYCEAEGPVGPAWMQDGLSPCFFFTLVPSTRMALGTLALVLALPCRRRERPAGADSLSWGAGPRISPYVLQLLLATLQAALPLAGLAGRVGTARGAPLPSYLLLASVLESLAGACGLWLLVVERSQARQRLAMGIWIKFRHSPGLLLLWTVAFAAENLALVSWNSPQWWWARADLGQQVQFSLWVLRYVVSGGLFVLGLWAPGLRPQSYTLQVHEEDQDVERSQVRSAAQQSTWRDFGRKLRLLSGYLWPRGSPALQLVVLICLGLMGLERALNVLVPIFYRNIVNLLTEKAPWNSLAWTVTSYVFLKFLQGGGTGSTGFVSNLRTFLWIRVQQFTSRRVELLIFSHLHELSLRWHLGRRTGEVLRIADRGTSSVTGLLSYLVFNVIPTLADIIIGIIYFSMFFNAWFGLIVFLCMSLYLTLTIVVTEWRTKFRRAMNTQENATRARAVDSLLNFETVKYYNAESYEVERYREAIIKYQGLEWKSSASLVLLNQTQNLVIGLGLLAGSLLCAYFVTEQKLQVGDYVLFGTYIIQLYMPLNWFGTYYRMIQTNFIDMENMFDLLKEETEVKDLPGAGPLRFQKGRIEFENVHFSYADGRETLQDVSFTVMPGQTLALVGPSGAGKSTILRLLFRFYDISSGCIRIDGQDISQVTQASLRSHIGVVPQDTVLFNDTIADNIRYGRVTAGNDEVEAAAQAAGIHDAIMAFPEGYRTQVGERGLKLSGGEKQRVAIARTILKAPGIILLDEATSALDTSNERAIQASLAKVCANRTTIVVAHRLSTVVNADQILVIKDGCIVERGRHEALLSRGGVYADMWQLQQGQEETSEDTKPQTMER
Beta-adrenergic receptor kinase 1 (Homo sapiens), sequence (P25098 whole entry, looked up): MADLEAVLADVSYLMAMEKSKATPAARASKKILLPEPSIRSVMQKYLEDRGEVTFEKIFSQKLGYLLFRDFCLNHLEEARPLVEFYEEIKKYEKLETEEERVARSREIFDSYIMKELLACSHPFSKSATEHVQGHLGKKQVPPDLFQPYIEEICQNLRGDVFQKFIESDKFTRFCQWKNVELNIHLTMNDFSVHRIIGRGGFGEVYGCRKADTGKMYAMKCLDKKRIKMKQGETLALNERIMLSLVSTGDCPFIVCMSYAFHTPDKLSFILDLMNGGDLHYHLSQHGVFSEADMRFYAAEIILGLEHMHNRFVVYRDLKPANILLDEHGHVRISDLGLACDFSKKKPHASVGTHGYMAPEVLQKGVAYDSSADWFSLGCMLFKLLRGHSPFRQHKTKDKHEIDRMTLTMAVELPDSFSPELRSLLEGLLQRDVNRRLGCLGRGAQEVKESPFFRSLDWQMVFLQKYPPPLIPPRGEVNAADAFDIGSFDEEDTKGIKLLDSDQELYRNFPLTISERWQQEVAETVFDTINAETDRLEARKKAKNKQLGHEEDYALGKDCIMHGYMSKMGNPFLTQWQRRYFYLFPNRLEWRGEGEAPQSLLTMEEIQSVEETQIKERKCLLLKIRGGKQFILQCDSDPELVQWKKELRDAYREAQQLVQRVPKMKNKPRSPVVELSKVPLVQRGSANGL
AP-2 complex subunit beta (Homo sapiens), sequence (P63010 whole entry, looked up, the tested form may be a part, one chain of several): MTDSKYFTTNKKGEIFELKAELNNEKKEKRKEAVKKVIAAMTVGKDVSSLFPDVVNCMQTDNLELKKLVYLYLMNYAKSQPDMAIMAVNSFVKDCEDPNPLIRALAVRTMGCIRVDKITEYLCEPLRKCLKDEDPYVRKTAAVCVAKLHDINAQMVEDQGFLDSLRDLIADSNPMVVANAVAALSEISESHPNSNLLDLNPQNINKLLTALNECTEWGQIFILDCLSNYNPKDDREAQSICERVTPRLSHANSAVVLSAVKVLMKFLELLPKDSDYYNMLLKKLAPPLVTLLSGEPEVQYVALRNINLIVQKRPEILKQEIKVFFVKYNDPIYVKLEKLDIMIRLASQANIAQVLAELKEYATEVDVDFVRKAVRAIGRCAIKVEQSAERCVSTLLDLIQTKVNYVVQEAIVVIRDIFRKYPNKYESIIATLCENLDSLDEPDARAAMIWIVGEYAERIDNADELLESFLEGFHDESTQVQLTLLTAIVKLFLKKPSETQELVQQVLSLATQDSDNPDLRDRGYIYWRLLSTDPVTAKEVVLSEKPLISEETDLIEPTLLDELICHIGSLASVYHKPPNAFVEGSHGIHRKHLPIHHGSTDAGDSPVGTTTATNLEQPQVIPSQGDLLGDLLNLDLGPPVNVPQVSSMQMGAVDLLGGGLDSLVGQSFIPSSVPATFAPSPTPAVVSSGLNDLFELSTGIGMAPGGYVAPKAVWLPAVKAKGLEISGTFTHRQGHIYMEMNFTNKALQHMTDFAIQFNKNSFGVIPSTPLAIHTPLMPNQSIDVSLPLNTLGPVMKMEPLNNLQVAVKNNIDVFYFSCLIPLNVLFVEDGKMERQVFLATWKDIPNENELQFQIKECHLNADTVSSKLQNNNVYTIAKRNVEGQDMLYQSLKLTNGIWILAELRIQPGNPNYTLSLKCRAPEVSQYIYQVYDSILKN
Integrin beta-1 (Homo sapiens) + Integrin alpha-4 (Homo sapiens), sequence (P05556 whole entry, looked up): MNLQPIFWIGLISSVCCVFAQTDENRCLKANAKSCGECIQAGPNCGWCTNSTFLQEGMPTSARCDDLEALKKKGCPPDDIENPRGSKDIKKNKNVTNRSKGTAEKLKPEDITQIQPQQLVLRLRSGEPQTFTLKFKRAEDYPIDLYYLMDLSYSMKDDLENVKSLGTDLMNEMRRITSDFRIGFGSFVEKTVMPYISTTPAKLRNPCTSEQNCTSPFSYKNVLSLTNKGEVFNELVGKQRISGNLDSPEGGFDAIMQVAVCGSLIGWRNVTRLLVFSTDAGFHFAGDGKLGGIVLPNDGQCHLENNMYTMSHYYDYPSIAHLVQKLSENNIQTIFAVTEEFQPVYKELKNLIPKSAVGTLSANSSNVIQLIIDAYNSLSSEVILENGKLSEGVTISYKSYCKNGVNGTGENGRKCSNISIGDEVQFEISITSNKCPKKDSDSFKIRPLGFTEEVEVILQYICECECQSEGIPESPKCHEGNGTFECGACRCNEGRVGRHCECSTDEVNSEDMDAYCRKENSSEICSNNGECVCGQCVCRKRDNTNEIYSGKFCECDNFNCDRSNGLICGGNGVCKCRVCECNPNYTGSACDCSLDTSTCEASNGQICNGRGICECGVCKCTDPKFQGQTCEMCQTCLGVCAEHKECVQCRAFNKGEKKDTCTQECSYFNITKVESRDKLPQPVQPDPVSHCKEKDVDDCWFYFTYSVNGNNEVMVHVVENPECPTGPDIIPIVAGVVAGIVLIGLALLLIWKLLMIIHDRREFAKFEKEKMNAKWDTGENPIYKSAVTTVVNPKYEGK
Integrin beta-1 (Homo sapiens) + Integrin alpha-4 (Homo sapiens), sequence (P13612 whole entry, looked up): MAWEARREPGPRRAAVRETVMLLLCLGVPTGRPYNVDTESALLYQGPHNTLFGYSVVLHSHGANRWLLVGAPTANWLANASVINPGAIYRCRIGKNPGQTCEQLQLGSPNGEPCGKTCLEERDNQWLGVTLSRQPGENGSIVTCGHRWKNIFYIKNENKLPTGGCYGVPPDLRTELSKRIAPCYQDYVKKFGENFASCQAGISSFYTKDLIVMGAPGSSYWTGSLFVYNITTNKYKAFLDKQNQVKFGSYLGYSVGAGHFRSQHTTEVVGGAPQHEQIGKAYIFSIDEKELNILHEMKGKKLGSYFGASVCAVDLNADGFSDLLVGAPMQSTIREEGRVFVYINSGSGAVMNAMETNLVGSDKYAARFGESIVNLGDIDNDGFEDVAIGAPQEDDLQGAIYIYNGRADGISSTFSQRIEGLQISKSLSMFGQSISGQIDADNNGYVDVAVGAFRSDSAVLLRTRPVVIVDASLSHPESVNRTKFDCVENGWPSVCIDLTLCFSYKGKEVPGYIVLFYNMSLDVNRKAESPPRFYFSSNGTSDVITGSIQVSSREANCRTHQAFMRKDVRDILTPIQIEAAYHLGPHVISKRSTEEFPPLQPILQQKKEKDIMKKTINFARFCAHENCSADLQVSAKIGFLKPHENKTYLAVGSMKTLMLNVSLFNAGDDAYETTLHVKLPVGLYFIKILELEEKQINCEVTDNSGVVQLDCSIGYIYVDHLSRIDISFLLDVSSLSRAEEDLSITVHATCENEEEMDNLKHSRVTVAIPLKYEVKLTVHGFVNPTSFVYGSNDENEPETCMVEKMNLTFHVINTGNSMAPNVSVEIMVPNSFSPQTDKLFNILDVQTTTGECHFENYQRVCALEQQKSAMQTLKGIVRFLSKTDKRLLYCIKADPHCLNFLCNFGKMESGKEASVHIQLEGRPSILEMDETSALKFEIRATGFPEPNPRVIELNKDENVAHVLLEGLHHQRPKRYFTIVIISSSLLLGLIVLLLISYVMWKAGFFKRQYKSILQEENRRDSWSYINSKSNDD

Take `CN(CCc1cnn(C)c1)Cc1nc(CC2CC2)no1`: the percent of DMSO control GFP in [1] was 101% (inactive). Further, the GFP response vs DMSO in experiment [2] was 101% (inactive); in experiment [4], 105% (inactive). Also, the percent response of DMSO control in experiment [3] is 110% (inactive). Besides, the GFP response, % of DMSO in experiment [5] is 105% (inactive). The compound also came in with a double positive events in [6] of 58.1%. The vesicle binding response in experiment [6] was 194% (inactive). Further, the inhibition in experiment [7] is -11.4% (inactive); in [10] it was 23.6% (inactive); in [14] it was 8% (inactive). For the same compound, the superoxide response (% of plate) in experiment [8] was 106% (inactive). Besides, the aptamer binding inhibition in experiment [9] was 2% (inactive). Moreover, in [11], the response was -2.33% (inactive). Also, the binding (% of control) in experiment [12] is 104% (inactive). The efflux inhibition (fraction of control) in experiment [13] was -0.16 (inactive). The differentiation response in experiment [15] was -9.89% (inactive).

For the compound `O=C(O)CC(O)C(=O)O` (stereo not given), in experiment [1], the percent of DMSO control GFP is 101% (inactive). In addition, the GFP response vs DMSO is 106% (inactive) in [2] and 104% (inactive) in experiment [4]. Besides, in experiment [3], the percent response of DMSO control is 103% (inactive). The GFP response, % of DMSO in [5] is 99.6% (inactive). In experiment [6], this compound displayed a double positive events of 62.1%. For the same compound, the vesicle binding response in experiment [6] is 146% (inactive). The inhibition was 10.9% (inactive) in experiment [7], 1.04% (inactive) in experiment [10] and 14% (inactive) in [14]. Further, the superoxide response (% of plate) in experiment [8] is 95.8% (inactive). Further, the aptamer binding inhibition in experiment [9] is 3% (inactive). In addition, the response in [11] was -1.46% (inactive). In experiment [12], the binding (% of control) was 99.3% (inactive). The efflux inhibition (fraction of control) in experiment [13] is 0.1 (inactive). Moreover, the differentiation response in experiment [15] is 1.41% (inactive).

With `Cc1ncc([N+](=O)[O-])n1CCO`, in experiment [1], the percent of DMSO control GFP was 99.6% (inactive). Moreover, the GFP response vs DMSO was 93.8% (inactive) in experiment [2] and 97.4% (inactive) in [4]. In addition, in [3], the percent response of DMSO control is 105% (inactive). Moreover, the GFP response, % of DMSO in [5] was 94.6% (inactive). In experiment [6], this compound came in with a double positive events of 59.8%. In [6], the vesicle binding response is 172% (inactive). The inhibition in experiment [7] is 10% (inactive); in experiment [10], -1.26% (inactive); in experiment [14] it was 5% (inactive). The superoxide response (% of plate) in experiment [8] is 98.8% (inactive). The aptamer binding inhibition in experiment [9] was 1% (inactive). For the same compound, the response in experiment [11] was 3.07% (inactive). The binding (% of control) in experiment [12] was 93.1% (inactive). The efflux inhibition (fraction of control) in experiment [13] was 0.18 (inactive). The differentiation response in experiment [15] is -9.89% (inactive).

Turning to `CCc1cc2c(=O)c(-c3nc4ccccc4n3C)coc2c(CN2CCN(C)CC2)c1O`, the percent of DMSO control GFP in experiment [1] was 107% (inactive). The GFP response vs DMSO in experiment [2] is 107% (inactive); in experiment [4] it was 101% (inactive). In addition, in experiment [3], the percent response of DMSO control was 110% (inactive). The GFP response, % of DMSO in experiment [5] was 100% (inactive). Further, the double positive events in experiment [6] worked out at 49.7%. In addition, in [6], the vesicle binding response was 149% (inactive). Moreover, the inhibition is 17.5% (inactive) in experiment [7], 2.16% (inactive) in experiment [10] and 7% (inactive) in experiment [14]. In addition, in experiment [8], the superoxide response (% of plate) is 105% (inactive). The aptamer binding inhibition in [9] was 2% (inactive). Further, in [11], the response was 4.87% (inactive). The binding (% of control) in experiment [12] was 102% (inactive). Moreover, in experiment [13], the efflux inhibition (fraction of control) was -0.54 (inactive). Moreover, in experiment [15], the differentiation response is -0.2% (inactive).

`Cc1cnc(C(=O)N2CCCC(C(=O)c3ccc(Cl)cc3C)C2)cn1` (stereo not given): the percent of DMSO control GFP in experiment [1] is 104% (inactive). In addition, the GFP response vs DMSO in experiment [2] is 99.9% (inactive); in experiment [4], 96.4% (inactive). In experiment [3], the percent response of DMSO control was 105% (inactive). Moreover, the GFP response, % of DMSO in experiment [5] is 101% (inactive). Moreover, the double positive events in experiment [6] was found to be 50%. Further, in [6], the vesicle binding response was 175% (inactive). The inhibition in experiment [7] was -2.11% (inactive); in experiment [10] it was 21.9% (inactive); in [14] it was -25% (inactive). Moreover, the superoxide response (% of plate) in experiment [8] was 109% (inactive). Further, the aptamer binding inhibition in [9] is 2% (inactive). Also, the response in experiment [11] is 2.89% (inactive). Also, the binding (% of control) in experiment [12] is 101% (inactive). Moreover, in experiment [13], the efflux inhibition (fraction of control) is 0.18 (inactive). In addition, the differentiation response in experiment [15] is -18% (inactive).
